Experimental findings from ChEMBL document CHEMBL1961873, “Compounds: GSK PKIS; Assays: Nanosyn kinase panel” (2012) are described below.

Test [1] has as its target T1, Tyrosine-protein kinase receptor TYRO3 (Homo sapiens) (UniProt Q06418).
T1 sequence (whole entry): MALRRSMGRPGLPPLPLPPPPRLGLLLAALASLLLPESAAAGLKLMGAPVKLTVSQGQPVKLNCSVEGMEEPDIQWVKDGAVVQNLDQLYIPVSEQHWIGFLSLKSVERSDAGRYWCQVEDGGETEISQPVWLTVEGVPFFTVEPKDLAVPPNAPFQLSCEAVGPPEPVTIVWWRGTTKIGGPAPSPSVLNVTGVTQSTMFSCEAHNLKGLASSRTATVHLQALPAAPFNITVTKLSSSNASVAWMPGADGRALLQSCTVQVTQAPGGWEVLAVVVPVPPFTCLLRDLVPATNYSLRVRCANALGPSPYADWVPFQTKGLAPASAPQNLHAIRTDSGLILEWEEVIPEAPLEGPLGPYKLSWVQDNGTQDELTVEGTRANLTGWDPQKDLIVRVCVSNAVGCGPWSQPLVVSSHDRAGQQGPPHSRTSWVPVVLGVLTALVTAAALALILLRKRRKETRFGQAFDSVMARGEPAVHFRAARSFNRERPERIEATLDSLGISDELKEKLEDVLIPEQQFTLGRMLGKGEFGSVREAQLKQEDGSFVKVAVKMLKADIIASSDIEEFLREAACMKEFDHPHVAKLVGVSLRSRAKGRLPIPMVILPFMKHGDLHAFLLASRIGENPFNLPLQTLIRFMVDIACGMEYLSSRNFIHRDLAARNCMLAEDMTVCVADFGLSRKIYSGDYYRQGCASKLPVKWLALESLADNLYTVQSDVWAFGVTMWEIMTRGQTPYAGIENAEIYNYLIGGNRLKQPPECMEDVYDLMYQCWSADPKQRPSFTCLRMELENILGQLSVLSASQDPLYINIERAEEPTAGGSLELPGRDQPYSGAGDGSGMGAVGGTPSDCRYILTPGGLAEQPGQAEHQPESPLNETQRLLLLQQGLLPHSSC
As to conditions: at 1 µM.

Test [2] concerns the target Tyrosine-protein kinase Yes (Homo sapiens) (UniProt P07947). Conditions: at 0.1 µM.
For test [3] the target is unchanged. As to conditions: at 1 µM.
In test [4] the target is T2, Tyrosine-protein kinase ZAP-70 (Homo sapiens) (UniProt P43403).
T2 sequence (whole entry): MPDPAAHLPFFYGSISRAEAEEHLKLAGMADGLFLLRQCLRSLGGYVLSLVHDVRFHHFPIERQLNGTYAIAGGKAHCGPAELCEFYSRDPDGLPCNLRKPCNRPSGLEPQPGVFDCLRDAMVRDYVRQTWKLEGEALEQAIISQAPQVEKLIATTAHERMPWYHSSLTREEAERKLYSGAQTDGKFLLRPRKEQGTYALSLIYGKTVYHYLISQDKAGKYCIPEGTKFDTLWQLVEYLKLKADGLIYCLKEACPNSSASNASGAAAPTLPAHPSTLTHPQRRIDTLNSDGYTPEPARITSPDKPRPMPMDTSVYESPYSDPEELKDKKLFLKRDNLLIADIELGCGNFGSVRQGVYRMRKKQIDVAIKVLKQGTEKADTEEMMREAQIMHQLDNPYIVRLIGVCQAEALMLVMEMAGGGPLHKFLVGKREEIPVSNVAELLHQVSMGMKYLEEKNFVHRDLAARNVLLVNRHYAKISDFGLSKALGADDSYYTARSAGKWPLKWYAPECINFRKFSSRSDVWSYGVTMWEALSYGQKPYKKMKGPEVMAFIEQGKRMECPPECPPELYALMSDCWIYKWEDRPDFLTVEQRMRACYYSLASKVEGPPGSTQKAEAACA
Conditions: at 0.1 µM.

Test [5] addresses T2, Tyrosine-protein kinase ZAP-70 (Homo sapiens). As to conditions: at 1 µM.
Test [6] deals with RAF proto-oncogene serine/threonine-protein kinase (Homo sapiens) (UniProt P04049). As to conditions: at 0.1 µM.
Test [7] shares this target. Conditions: at 1 µM.
For test [8], the target named is T3, Interleukin-1 receptor-associated kinase 4 (Homo sapiens) (UniProt Q9NWZ3).
T3 sequence (whole entry): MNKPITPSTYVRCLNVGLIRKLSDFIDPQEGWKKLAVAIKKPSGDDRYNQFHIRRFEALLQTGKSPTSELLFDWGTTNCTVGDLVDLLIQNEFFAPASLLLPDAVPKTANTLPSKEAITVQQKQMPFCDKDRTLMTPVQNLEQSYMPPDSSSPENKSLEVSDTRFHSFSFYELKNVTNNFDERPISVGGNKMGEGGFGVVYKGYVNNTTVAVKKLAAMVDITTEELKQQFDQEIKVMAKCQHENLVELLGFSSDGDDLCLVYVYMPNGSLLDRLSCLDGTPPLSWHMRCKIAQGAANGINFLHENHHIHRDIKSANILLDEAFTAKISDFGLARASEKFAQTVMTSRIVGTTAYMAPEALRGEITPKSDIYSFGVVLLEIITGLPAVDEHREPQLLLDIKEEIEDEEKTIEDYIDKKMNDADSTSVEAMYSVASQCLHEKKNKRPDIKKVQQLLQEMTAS
Conditions: at 0.1 µM.

The target of test [9] is T3, Interleukin-1 receptor-associated kinase 4 (Homo sapiens). As to conditions: at 1 µM.
Test [10] deals with Leucine-rich repeat serine/threonine-protein kinase 2 (Homo sapiens) (UniProt Q5S007). As to conditions: at 0.1 µM.
Test [11] shares this target. As to conditions: at 1 µM.
For test [12], the system named is Leucine-rich repeat serine/threonine-protein kinase 2 (Homo sapiens), Q5S007 [G2019S]. As to conditions: at 0.1 µM.
For test [13] the test system is unchanged. Conditions: at 1 µM.
Test [14] addresses Serine/threonine-protein kinase B-raf (Homo sapiens) (UniProt P15056). As to conditions: at 0.1 µM.
The target is the same in test [15]. Conditions: at 1 µM.
Test [16] deals with Serine/threonine-protein kinase B-raf (Homo sapiens), P15056 [V600E]. Conditions: at 0.1 µM.
Test [17] has the same test system. Conditions: at 1 µM.

Chain of Leucine-rich repeat serine/threonine-protein kinase 2 (Homo sapiens) (Q5S007 whole entry): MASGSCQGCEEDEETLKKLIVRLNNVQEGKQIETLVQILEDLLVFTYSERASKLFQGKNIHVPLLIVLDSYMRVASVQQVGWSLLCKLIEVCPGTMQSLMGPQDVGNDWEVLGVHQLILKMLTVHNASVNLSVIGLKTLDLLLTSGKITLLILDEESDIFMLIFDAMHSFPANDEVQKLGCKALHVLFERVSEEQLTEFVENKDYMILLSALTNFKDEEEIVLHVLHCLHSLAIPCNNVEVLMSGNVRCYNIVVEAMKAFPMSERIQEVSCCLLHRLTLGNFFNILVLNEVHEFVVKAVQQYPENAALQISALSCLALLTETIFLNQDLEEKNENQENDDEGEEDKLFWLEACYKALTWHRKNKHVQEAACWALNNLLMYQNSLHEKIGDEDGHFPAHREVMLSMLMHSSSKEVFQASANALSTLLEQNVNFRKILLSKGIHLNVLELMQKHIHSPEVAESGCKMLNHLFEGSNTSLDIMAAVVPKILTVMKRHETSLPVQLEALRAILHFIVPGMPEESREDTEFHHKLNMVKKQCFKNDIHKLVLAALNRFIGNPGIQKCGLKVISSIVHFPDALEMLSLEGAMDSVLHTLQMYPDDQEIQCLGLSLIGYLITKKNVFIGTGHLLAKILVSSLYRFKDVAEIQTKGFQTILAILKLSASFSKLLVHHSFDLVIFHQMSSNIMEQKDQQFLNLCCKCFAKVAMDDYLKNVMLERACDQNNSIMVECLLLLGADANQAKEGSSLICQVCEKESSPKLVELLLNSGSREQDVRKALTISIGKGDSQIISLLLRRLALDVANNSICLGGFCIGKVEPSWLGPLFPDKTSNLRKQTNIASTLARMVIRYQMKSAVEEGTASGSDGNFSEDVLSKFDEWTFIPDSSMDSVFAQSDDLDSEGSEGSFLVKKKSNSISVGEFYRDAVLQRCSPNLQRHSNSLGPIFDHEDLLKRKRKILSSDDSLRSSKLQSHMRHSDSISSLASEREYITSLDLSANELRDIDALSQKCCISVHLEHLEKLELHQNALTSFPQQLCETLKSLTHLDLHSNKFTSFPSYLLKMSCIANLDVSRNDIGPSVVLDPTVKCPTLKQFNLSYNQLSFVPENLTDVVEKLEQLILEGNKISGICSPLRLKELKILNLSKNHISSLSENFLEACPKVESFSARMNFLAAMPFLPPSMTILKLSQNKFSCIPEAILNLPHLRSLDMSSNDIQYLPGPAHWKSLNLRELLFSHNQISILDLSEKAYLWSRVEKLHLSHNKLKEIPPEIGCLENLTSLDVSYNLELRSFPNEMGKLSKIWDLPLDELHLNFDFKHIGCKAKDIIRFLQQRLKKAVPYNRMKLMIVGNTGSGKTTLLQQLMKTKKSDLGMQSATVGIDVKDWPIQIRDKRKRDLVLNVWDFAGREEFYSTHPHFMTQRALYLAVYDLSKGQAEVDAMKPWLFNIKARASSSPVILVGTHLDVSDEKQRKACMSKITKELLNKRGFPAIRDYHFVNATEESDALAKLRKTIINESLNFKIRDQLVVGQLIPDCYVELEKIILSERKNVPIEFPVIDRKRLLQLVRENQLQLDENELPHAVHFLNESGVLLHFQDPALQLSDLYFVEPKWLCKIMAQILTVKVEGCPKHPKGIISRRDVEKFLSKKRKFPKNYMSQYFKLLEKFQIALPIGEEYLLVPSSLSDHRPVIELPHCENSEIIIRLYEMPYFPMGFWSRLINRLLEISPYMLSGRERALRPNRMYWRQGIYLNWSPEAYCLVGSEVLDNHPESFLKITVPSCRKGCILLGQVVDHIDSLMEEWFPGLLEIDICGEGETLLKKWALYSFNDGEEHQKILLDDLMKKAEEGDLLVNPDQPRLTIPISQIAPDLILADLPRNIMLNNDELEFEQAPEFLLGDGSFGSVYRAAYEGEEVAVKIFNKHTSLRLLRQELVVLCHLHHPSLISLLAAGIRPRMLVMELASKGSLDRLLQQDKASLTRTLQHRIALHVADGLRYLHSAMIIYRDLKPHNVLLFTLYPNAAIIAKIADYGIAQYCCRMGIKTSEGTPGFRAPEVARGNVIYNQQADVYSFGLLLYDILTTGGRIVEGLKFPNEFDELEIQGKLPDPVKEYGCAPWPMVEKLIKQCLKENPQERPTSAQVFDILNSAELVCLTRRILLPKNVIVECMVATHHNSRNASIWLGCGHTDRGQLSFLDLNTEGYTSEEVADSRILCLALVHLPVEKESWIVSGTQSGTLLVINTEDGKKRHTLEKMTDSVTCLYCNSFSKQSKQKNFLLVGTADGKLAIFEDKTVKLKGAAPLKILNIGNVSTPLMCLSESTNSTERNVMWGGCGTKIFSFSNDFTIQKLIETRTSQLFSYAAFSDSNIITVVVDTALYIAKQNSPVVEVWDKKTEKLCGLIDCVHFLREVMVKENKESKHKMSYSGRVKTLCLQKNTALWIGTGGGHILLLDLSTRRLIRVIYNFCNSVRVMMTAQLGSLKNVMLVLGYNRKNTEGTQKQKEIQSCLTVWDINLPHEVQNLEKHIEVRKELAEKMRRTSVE
Chain of Serine/threonine-protein kinase B-raf (Homo sapiens) (P15056 whole entry): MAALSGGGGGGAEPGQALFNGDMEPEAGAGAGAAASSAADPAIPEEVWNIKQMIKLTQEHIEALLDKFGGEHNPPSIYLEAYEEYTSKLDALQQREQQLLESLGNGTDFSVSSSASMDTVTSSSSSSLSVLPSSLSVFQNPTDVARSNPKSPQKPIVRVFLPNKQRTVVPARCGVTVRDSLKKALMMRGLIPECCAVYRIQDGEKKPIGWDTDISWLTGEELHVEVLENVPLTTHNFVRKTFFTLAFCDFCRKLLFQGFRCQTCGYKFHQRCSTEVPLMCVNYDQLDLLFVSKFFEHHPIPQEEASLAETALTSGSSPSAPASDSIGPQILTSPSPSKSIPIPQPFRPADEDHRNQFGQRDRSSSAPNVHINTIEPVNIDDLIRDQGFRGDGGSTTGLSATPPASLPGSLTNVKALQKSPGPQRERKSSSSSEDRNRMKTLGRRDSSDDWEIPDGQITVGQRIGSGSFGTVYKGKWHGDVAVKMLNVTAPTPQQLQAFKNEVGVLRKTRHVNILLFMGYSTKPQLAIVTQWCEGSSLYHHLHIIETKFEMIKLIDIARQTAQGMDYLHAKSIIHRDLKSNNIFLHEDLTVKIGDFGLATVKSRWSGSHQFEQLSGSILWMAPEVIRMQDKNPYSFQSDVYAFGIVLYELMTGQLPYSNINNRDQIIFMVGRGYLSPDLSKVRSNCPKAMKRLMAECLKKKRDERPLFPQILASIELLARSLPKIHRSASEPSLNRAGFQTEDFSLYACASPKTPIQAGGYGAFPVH
Chain of RAF proto-oncogene serine/threonine-protein kinase (Homo sapiens) (P04049 whole entry): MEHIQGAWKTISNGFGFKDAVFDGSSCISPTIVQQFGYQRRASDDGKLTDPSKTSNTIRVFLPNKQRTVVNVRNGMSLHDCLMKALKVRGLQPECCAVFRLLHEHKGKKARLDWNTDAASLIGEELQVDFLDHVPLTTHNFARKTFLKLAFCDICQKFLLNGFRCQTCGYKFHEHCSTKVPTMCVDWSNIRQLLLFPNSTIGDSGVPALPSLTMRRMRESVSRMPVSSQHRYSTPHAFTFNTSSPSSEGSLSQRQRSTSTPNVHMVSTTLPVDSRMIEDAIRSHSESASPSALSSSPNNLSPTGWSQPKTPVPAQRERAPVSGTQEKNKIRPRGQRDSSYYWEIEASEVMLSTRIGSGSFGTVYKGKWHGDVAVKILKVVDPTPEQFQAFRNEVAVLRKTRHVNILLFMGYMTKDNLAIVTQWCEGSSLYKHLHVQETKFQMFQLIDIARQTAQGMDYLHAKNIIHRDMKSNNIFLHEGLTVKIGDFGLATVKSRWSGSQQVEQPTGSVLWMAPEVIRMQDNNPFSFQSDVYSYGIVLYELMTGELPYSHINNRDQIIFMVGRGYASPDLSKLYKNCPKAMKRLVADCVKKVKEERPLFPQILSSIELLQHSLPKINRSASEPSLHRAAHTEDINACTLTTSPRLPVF
Chain of Leucine-rich repeat serine/threonine-protein kinase 2 (Homo sapiens), Q5S007 [G2019S] (Q5S007 whole entry G2019S): as the sequence (Q5S007 whole entry) above, with G2019S counted along it
Chain of Tyrosine-protein kinase Yes (Homo sapiens) (P07947 2-543 limits assumed): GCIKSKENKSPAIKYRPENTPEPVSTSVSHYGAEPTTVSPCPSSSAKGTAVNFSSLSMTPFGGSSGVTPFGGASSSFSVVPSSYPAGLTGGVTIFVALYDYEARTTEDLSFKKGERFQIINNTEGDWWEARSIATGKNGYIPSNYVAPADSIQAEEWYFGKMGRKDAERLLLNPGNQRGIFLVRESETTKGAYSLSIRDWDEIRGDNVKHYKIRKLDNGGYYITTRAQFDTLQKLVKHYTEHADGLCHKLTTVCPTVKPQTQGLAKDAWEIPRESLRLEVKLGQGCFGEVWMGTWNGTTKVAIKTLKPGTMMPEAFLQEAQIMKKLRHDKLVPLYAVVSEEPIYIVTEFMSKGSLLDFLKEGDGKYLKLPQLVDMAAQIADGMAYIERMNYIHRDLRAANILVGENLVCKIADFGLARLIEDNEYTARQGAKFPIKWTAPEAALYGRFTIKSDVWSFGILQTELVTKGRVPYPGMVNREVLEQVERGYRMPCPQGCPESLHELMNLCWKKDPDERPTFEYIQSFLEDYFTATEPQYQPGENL
Chain of Serine/threonine-protein kinase B-raf (Homo sapiens), P15056 [V600E] (P15056 whole entry V600E): as the sequence (P15056 whole entry) above, with V600E counted along it

Usually inhibition stands for the drop in the measured response relative to a control, in per cent. On to `NCc1ccc(-c2nc(-c3ccc(Cl)c(O)c3)c(-c3ccncc3)[nH]2)cc1`, for which the inhibition in test [1] was 5.26%; in test [2], 5.85%; in test [3], 37.7%; in test [4], 0.84%; in test [5] it was 1.92%; in test [6], 6.34%. For the same compound, the inhibition in test [7] was found to be 76.6%; in [8], 3%; in test [9] it was 0.37%; in test [10], 1.04%; in test [11], 1.56%; in [12] it was 1.02%. The inhibition in test [13] was determined as 4.61%.

`NC(=O)c1ccc(-c2nc(-c3ccccn3)c(-c3ccc4c(c3)OCO4)[nH]2)cc1`: the inhibition is 1.12% in test [1]; 2.51% in test [2]; 7.17% in test [3]; 0.96% in [4]; -2.34% in [5]; -6.15% in test [6]. Besides, the inhibition was determined as 15.6% in [7]; 2.26% in [8]; 1.06% in test [9]; 2.49% in test [10]; 5.02% in test [11]; 2.85% in [12]. Moreover, the inhibition in test [13] was 3.41%.

Consider `COC(=O)Nc1nc2cc(Oc3ccc(NC(=O)Nc4cccc(C(=O)O)c4)cc3)ccc2[nH]1`, for which the inhibition is 3.17% in test [1]; 0% in [2]; 2.43% in [3]; -4.68% in test [4]; -4.2% in test [5]; -0.5% in test [14]. For the same compound, the inhibition was -1.69% in test [15]; -0.53% in test [16]; -0.73% in [17]; -0.09% in test [6]; 0.7% in test [7]; 1.45% in test [8]. Also, the inhibition in test [9] is 0.26%; in test [10], -4.47%; in [11] it was 4.49%; in test [12], -2.68%; in test [13] it was 3.07%.

Take `COc1ccc2cc(-c3c(-c4ccncc4)nc(-c4ccc([S+](C)[O-])cc4)n3C)ccc2c1` (configuration not stated): the inhibition turned out to be 0.86% in test [1]; 2.16% in test [2]; 8.42% in test [3]; 1.94% in [4]; 2.34% in [5]; 3.84% in test [14]. Moreover, the inhibition was 5.05% in [15]; 4.92% in test [16]; 4.5% in test [17]; 0.38% in [6]; 9.73% in test [7]; 3.57% in test [8]. For the same compound, the inhibition in test [9] was found to be 1.12%; in test [10], 2.6%; in test [11], 4.23%; in test [12] it was 3.37%; in test [13] it was 5.02%.

On to `CC(=O)Nc1cccc(C#Cc2cncnc2Nc2ccc(OCc3cccc(F)c3)c(Cl)c2)n1`, for which the inhibition in test [1] was 1.63%; in test [2], 4.46%; in test [3], 10.7%; in [4], 2.6%; in test [5], -0.49%; in test [14], -1.65%. The inhibition in test [15] was -3.08%; in test [16], -2.42%; in test [17] it was -2.04%; in test [6] it was 0.47%; in test [7] it was -2.95%; in test [8], -0.61%. Moreover, the inhibition is -0.89% in test [9]; 3.07% in [10]; 4.78% in test [11]; 2.03% in test [12]; 5% in [13].

As for `COc1cc(C)c(NC(=O)CN(C)C)cc1Nc1nc(Nc2cccc(F)c2C(N)=O)c2cc[nH]c2n1`, the inhibition in test [1] is 7.81%; in test [2] it was 2.05%; in test [3], -2.14%; in test [5] it was 3.93%; in [14] it was 2.75%; in test [15], 6.44%. Moreover, the inhibition in test [16] is 3.06%; in [17], 6.56%; in test [6], -0.92%; in [7], -0.14%; in test [8] it was -2.25%; in test [9] it was 2%. The inhibition in test [10] stood at 91.2%; in test [11] it was 90.2%; in [12], 83.5%; in test [13], 88.7%.

With `CCn1c(-c2nonc2N)nc2c(N3CCCC3)nccc21`, the inhibition was -1.5% in [1]; -4.35% in [2]; 4.6% in test [3]; 1.14% in [4]; 2.3% in [5]; 0.2% in test [14]. The inhibition in test [15] is 4.02%; in test [16], -2.4%; in [17] it was -2.63%; in test [6] it was -1.29%; in test [7] it was -1.43%; in [8], 1.9%. The inhibition in test [9] is -0.28%; in [10], -2.19%; in [11], 2.91%; in test [12], 0.77%; in test [13] it was 1.57%.

As for `CCN1CCC(CC(=O)Nc2n[nH]c3nc(-c4cccs4)c(Br)cc23)CC1`, the inhibition was 0.12% in test [1]; -2.01% in test [2]; 2.56% in test [3]; -3.15% in test [4]; -1.71% in test [5]; -3.34% in test [14]. For the same compound, the inhibition in test [15] is -4.88%; in test [16], -3.29%; in test [17], -4.51%; in [6] it was 3.42%; in test [7], 1.23%; in [8], -3.96%. Also, the inhibition is -0.76% in test [9]; -0.41% in test [10]; 2.42% in test [11]; 0.89% in test [12]; 2.44% in test [13].
